Screening data as filed in PubChem.
Most compounds without a hit are left out; they make up all but 1.2% or so of the library.
RGS16-Gao HTS = RGS16-Galphao interaction regulator (human). binding response (% of control), % at 10 µM. hit rate 0.38% among 220,000. AID 1441. bead-based flow cytometry RGS16-Galphao binding, fluorescence; actives lie on both sides. O15492+P09471; call rule not given here;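 also: Galphao activated by GDP with aluminum fluoride before binding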
Target sequence (O15492 whole entry, looked up): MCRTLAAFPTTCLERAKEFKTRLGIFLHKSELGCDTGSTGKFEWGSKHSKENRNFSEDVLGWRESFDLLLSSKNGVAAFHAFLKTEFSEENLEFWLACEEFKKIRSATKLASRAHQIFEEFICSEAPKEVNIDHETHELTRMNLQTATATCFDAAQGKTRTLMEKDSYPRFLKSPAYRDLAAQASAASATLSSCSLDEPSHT
Target sequence (P09471 whole entry, looked up): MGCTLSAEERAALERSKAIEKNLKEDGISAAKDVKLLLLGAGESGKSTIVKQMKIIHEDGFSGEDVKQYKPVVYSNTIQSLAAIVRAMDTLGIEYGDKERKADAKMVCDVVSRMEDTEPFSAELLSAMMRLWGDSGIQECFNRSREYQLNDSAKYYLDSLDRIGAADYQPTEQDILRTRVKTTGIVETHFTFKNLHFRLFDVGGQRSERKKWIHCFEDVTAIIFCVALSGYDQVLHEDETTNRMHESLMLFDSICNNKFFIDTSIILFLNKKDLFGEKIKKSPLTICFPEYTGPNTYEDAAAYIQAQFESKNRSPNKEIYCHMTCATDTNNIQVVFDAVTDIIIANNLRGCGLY
Avidin fluor = avidin bead compound fluorescence profile; Avidin beads, compound fluorescence 488/530 nm, flow cytometry; stronger effect = higher value; fluorescence (KMESF) at 10 µM; hit rate 0.38% among 220,000; in the data active = fluorescence above about 47
GSH fluor = GSH bead compound fluorescence profile; GSH beads flow cytometry, compound fluorescence 488/530 nm; stronger effect = higher value; fluorescence (KMESF) at 10 µM; hit rate 0.25% among 190,000; in the data active = fluorescence above about 89;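 also: glutathione beads carrying GST-tagged Bcl family fusion proteins plus one bare bead set; values are compound well signal with DMSO vehicle wells as background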
RGS7-Gao = modulates binding of RGS7 to human Galphao; Multiplexed bead flow cytometry; actives lie on both sides; binding response (% of control), % at 10 µM; hit rate 0.35% among 220,000; in the data active = binding response below about 49% or above about 150%; inconclusive = no clear call, values can overlap the other calls; inactive = in between;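 also: fluorescent Galphao held in activated GDP-AlF4 state binding bead-coupled RGS7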
Target sequence (P09471 whole entry, looked up): as above
RGS8-Gao reg = human RGS8-Galphao interaction regulation. response (percent of control binding), % at 10 µM. P09471. multiplexed bead flow cytometry, RGS8-Galphao binding; actives lie on both sides. hit rate 0.34% among 220,000; in the data active = response below about 60% or above about 140%; inactive = in between;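 also: Galphao activated as the GDP aluminium fluoride complex binding bead-coupled RGS8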
RGS4-Gao reg = human RGS4-Galphao interaction regulation. P09471. Multiplexed bead flow cytometry, RGS4-Galphao binding; actives lie on both sides. binding response (% of control), % at 10 µM. hit rate 0.33% among 220,000. AID 1415; in the data active = binding response below about 49% or above about 150%; inactive = in between;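 also: fluorescent Galphao activated with aluminum fluoride binding bead-coupled RGS4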
Starred values were filed as active, the others as inactive; ! = not confirmed by another sample; [ ] = dose if it differs, or a comment.

For CCCn1nnc(NC(=O)c2cc3ccccc3o2)n1 the results were RGS16-Gao HTS 102, Avidin fluor 13, GSH fluor 26, RGS7-Gao 101, RGS8-Gao reg 100 and RGS4-Gao reg 100.
For Cc1cc(C)n(-c2nc(NCC(C)O)c3c4c(sc3n2)CCCC4)n1 (stereo unspecified) the results were RGS16-Gao HTS 100, Avidin fluor 47*, GSH fluor 24, RGS7-Gao 100, RGS8-Gao reg 103 and RGS4-Gao reg 101.
CCCCCNC(=O)C1CCC(Cn2c(=S)[nH]c3ccccc3c2=O)CC1 (stereo unspecified) was read as RGS16-Gao HTS 101, Avidin fluor 11, GSH fluor 18, RGS7-Gao 103, RGS8-Gao reg 100 and RGS4-Gao reg 101.
Cc1ccccc1CSCC(=O)NC(=O)NCc1ccco1 was read as RGS16-Gao HTS 104, Avidin fluor 6, GSH fluor 261*, RGS7-Gao 92, RGS8-Gao reg 101 and RGS4-Gao reg 91.
CC/C(=N\NC(=O)c1ccc(-c2ccccc2)cc1)C12CC3CC(CC(C3)C1)C2 was read as RGS16-Gao HTS 98, Avidin fluor 4, GSH fluor 17, RGS7-Gao 90, RGS8-Gao reg 97 and RGS4-Gao reg 95.
For NS(=O)(=O)c1ccc(NS(=O)(=O)c2ccc(NC(=O)c3ccc(-c4ccccc4)cc3)cc2)cc1 the results were RGS16-Gao HTS 410, Avidin fluor 373*, GSH fluor 13, RGS7-Gao 113, RGS8-Gao reg 110 and RGS4-Gao reg 106.
Cc1cc(C)c[n+](-c2nc3ccccc3nc2C(=C=[N-])C#N)c1 was read as RGS16-Gao HTS 87, Avidin fluor 24, GSH fluor 238*!, RGS7-Gao 100, RGS8-Gao reg 95 and RGS4-Gao reg 83.
Screening COc1ccccc1N1CCN(C(=O)CSc2nc(C)c(Cc3ccccc3)c(=O)[nH]2)CC1 returned RGS16-Gao HTS 104, Avidin fluor 78*, GSH fluor 15, RGS7-Gao 123, RGS8-Gao reg 101 and RGS4-Gao reg 108.
For CCN(CC)CC(=O)Nc1ccc(-c2ccc(NC(=O)CN(CC)CC)c(OC)c2)cc1OC the results were RGS16-Gao HTS 97, Avidin fluor 9, GSH fluor 16, RGS7-Gao inconclusive, RGS8-Gao reg 101 and RGS4-Gao reg 100.
For O=C(O)Cc1csc(NC(=O)c2ccco2)n1 the results were RGS16-Gao HTS 96, Avidin fluor 7, GSH fluor 276*, RGS7-Gao 103, RGS8-Gao reg 98 and RGS4-Gao reg 101.
For COC(=O)c1ccccc1NC(=O)c1nc2nc(C)cc(C)n2n1 the results were RGS16-Gao HTS 107, Avidin fluor 134*, GSH fluor 31, RGS7-Gao 142, RGS8-Gao reg 99 and RGS4-Gao reg 113.
O=C(CSc1ccc(-c2cccc([N+](=O)[O-])c2)nn1)NC1CCCC1 was read as RGS16-Gao HTS 80, Avidin fluor 23, GSH fluor 27, RGS7-Gao 98, RGS8-Gao reg 90 and RGS4-Gao reg 93.
COC(=O)c1sccc1N/N=C/c1cccc(Oc2ccccc2)c1 was read as RGS16-Gao HTS 106, Avidin fluor 5, GSH fluor 9, RGS7-Gao 100, RGS8-Gao reg 101 and RGS4-Gao reg 101.
O=C1/C(=C/C=C/c2ccccc2)Oc2c1ccc(O)c2CN1CCN(CCO)CC1 was read as RGS16-Gao HTS 85, Avidin fluor 7, RGS7-Gao inconclusive, RGS8-Gao reg 97 and RGS4-Gao reg 85.
`O=C(Oc1cccc2cccnc12)c1ccco1` gave RGS16-Gao HTS 94, Avidin fluor 7, GSH fluor 34, RGS7-Gao 96, RGS8-Gao reg 94 and RGS4-Gao reg 97.
Screening CCc1c(C)sc(NC(=O)C2CCCO2)c1C#N (stereo unspecified) returned RGS16-Gao HTS 32, Avidin fluor 3, GSH fluor 139*, RGS7-Gao 76, RGS8-Gao reg 69 and RGS4-Gao reg 66.
Screening CN1C(=O)NC(c2cccc(O)c2)C(C(=O)c2cccs2)C1(O)C(F)(F)F (stereo unspecified) returned RGS16-Gao HTS 100, Avidin fluor 28, GSH fluor 19, RGS7-Gao 103, RGS8-Gao reg 101 and RGS4-Gao reg 100.
`Oc1ccc(N=Cc2ccc(-c3cccs3)s2)cc1` gave RGS16-Gao HTS 102, Avidin fluor 47*, GSH fluor 10, RGS7-Gao 106, RGS8-Gao reg 99 and RGS4-Gao reg 105.
For COc1ccc2c(c1OC)C(=O)OC2Nc1ccc(S(=O)(=O)N=C(N)N)cc1 (stereo unspecified) the results were RGS16-Gao HTS 92, Avidin fluor 5, RGS7-Gao inconclusive, RGS8-Gao reg 96 and RGS4-Gao reg 88.
CN(C)S(=O)(=O)c1cccc(NC(=S)N2CCc3ccccc32)c1 was read as RGS16-Gao HTS 98, Avidin fluor 154*, GSH fluor 14, RGS7-Gao inconclusive, RGS8-Gao reg 89 and RGS4-Gao reg 131.
CCn1c(C)nc2cc(C(=O)N/N=C/c3ccccc3)ccc21 was read as RGS16-Gao HTS 98, Avidin fluor 13, GSH fluor 23, RGS7-Gao 97, RGS8-Gao reg 101 and RGS4-Gao reg 98.
For O=c1c2ccccc2c2ccccc2c(=O)n1CC1CCCO1 (stereo unspecified) the results were RGS16-Gao HTS 194, Avidin fluor 4, GSH fluor 252*, RGS7-Gao 121, RGS8-Gao reg 127 and RGS4-Gao reg 121.
Screening CCOC(=O)C1=C(N)OC2=C(C(=O)CCC2)C1c1ccccc1OC (stereo unspecified) returned RGS16-Gao HTS 105, Avidin fluor 11, GSH fluor 16, RGS7-Gao 99, RGS8-Gao reg 101 and RGS4-Gao reg 99.
Screening COc1ccc(OCCSc2nnc(-c3ccccc3)n2N)cc1 returned RGS16-Gao HTS 101, Avidin fluor 63*, GSH fluor 28, RGS7-Gao 118, RGS8-Gao reg 99 and RGS4-Gao reg 104.
`COC(=O)c1sc2ccccc2c1C(=O)OC` gave RGS16-Gao HTS 106, Avidin fluor 61*, GSH fluor 17, RGS7-Gao 118, RGS8-Gao reg 99 and RGS4-Gao reg 103.
`COc1cccc2cc(C(=O)N3CCCCC3C)c(=O)oc12` (stereo unspecified) gave RGS16-Gao HTS 109, Avidin fluor 5, GSH fluor 120*, RGS7-Gao 110, RGS8-Gao reg 110 and RGS4-Gao reg 113.
`CCN(CC)S(=O)(=O)c1cccc(C(=O)Oc2cccc(NC(=O)c3cccs3)c2)c1` gave RGS16-Gao HTS 98, Avidin fluor 4, GSH fluor 11, RGS7-Gao 102, RGS8-Gao reg 97 and RGS4-Gao reg 101.
CCCNC(=O)Nc1nccs1 was read as RGS16-Gao HTS 99, Avidin fluor 57*, GSH fluor 24, RGS7-Gao 105, RGS8-Gao reg 101 and RGS4-Gao reg 101.
For O=C(O)c1ccccc1NS(=O)(=O)c1ccc2c3c(cccc13)C(=O)N2 the results were RGS16-Gao HTS 108, Avidin fluor 75*, GSH fluor 19, RGS7-Gao 133, RGS8-Gao reg 104 and RGS4-Gao reg 114.
